Assay outcomes (PubChem BioAssay)
Pf Dd2 inh: P. falciparum Dd2 growth inhibitors, primary screen, SYBR Green fluorescence, single dose replicates; activity change, % at 10 µM; AID 1159554, 2015; actives 2.3% (n = 94,000); 72 h; hits give low values; in the data active means activity change below about -80%; inconclusive means no clear call, values can overlap the other calls
T cruzi growth-1: T. cruzi intracellular proliferation inhibitors, primary screen, cell-based, beta-gal Tulahuen parasites, NIH3T3 host, luminescence; T. cruzi beta-gal in NIH3T3, GalScreen luminescence, 90 h; inhibition, % at 8.34 µM; actives 5.9% (n = 77,000);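 active means mean inhibition above about 93%, with at least 55% of replicates each passing it, limit read from the data, passing the limit was not always enough; inconclusive means only one of those two conditions holds; inactive means neither condition holds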
C diff growth: C. difficile growth inhibitors, primary screen, HTS; Clostridium difficile clinical isolate growth, OD600, 24 h; hits give low values; growth activity, negative = inhibition, % at 16 µg/mL (by protocol); actives 0.25% (n = 86,000);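 active means mean growth activity at or below -80% and every replicate also at or below -80%; inconclusive means mean at or below -80% but some replicate above -80%; inactive means mean growth activity above -80%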;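 further: 0% = DMSO wells and -100% = levofloxacin 16 µg/mL wells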
T cruzi growth-2: T. cruzi intracellular proliferation inhibitors, confirmation, cell-based, NIH3T3 host, beta-gal parasite, luminescence, cherry-pick | shares compounds with T cruzi growth-1 | T. cruzi beta-gal in NIH3T3, GalScreen luminescence, 90 h | inhibition, % at 8.35 µM | actives 72% (n = 5,600) | AID 651739, 2012;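 active means mean replicate inhibition above about 95% and at least 55% of replicates individually reaching it, limit read from the data; inconclusive means only one of the two criteria is met; inactive means neither criterion is met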
T cruzi growth-3: inhibitors of intracellular T. cruzi replication, confirmation, NIH3T3 host cells, beta-gal parasites, cherry-pick, set 2; shares compounds with T cruzi growth-1; T. cruzi beta-gal in NIH3T3, GalScreen luminescence, 90 h; inhibition, % at 2.09 µM; actives 21% (n = 5,600); AID 651740, 2012;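 active means mean inhibition above about 95%, with at least 55% of replicates also reaching it, limit read from the data; inconclusive means meets just one of the two conditions; inactive means meets neither condition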;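 further: plate controls were neutral control median for no effect and positive control median for full effect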
NIH3T3 tox: cytotoxicity in mouse NIH/3T3 fibroblasts, confirmation, cytotoxicity control for T. cruzi proliferation inhibitor project, cell-based, cherry-pick, single point; shares compounds with T cruzi growth-1; NIH/3T3 viability, CellTiter-Glo ATP luminescence, 90 h; cytotoxicity (signal decrease), % at 8.35 µM; actives 14% (n = 5,600);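 active means mean signal decrease across replicates above about 35% based on untreated-well scatter, with enough replicates individually passing, limit read from the data; inconclusive means no rule stated though some were filed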;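 further: 0% = median of neutral control wells and 100% = median of positive control wells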
NIH3T3 tox 2: NIH/3T3 fibroblast cytotoxicity, confirmation, cytotoxicity control, cell-based, cherry-pick, single point, set 2 | shares compounds with T cruzi growth-1 | NIH/3T3 viability, CellTiter-Glo ATP luminescence, 90 h | inhibition, % at 24.9 µM | actives 56% (n = 5,600) | AID 651744, 2012;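 active means mean loss of cell viability signal at or above a set limit, and enough replicates individually reaching it; inconclusive means meets only the mean limit or only the replicate share; inactive means meets neither condition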;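 further: 0% = median of neutral control wells and 100% = median of positive control wells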
* hit, by the source's call; ? = inconclusive; . = not tested or not shown. A selection: hits, their analogues and other compounds. The true share with any hit is near 6.7%.

SMILES	Pf Dd2 inh	T cruzi growth-1	C diff growth	T cruzi growth-2	T cruzi growth-3	NIH3T3 tox	NIH3T3 tox 2
CCCNC(=O)N1CC2(CN(C(=O)CCC)C2)c2c(n(C)c3cc(OC)ccc23)[C@H]1CO	-2	.	.	.	.	.	.
O=C(C[C@@H]1CC[C@H]2[C@@H](COC[C@H](O)CN2C(=O)Nc2ccc(Cl)c(Cl)c2)O1)NCc1ccncc1	-6	128*	-9	98*	2	18	39*
C[C@@H]1CCCCO[C@H](CN(C)C(=O)Nc2ccc3c(c2)OCO3)[C@@H](C)CN([C@H](C)CO)C(=O)c2cc(NC(=O)Nc3ccc4c(c3)OCO4)ccc2O1	-32	47	.	.	.	.	.
COCC(=O)N(C)C[C@H]1Oc2ncc(C#Cc3ccc(F)cc3)cc2C(=O)N([C@H](C)CO)C[C@H]1C	-2	0	-2	.	.	.	.
COc1cccc(-c2ccc3c(c2)O[C@@H](CN(C)C(=O)C2CC2)[C@@H](C)CN([C@H](C)CO)S3(=O)=O)c1	-45	105*	.	82	21	-7	63*
CN(C)CCCNC(=O)C[C@@H]1CC[C@H]2[C@@H](COC[C@@H](O)CN2CC2CCCC2)O1	.	80	8	.	.	.	.
O=C(Nc1ccccc1)N1CCCCN2[C@H](C1)[C@H](c1ccc(-c3ccccc3)cc1)[C@@H]2CO	-69	128*	14	103*	43	12	9
C/C=C/c1ccc([C@H]2[C@@H](CO)N(C(=O)NC3CCCCC3)[C@H]2C#N)cc1	-8	65	16	.	.	.	.
C[C@@H]1CN([C@H](C)CO)C(=O)Cc2cc(NC(=O)Cc3ccccc3)ccc2O[C@H]1CN(C)Cc1ccc2c(c1)OCO2	13	12	-2	.	.	.	.
C[C@H](CO)N1C[C@H](C)[C@H](CN(C)Cc2ccncc2)Oc2cc(C3=CCCCC3)ccc2S1(=O)=O	-73	116*	12	98*	84	58*	83*
C[C@@H]1CN([C@H](C)CO)C(=O)c2cc(C3=CCCCC3)cnc2O[C@H]1CN(C)Cc1ccccc1C(=O)O	0	-44	1	.	.	.	.
COCC(=O)N1CC2(C1)[C@H](c1ccc(-c3ccccc3)cc1)[C@H](CO)N2C(C)=O	34	.	-7	.	.	.	.
CCS(=O)(=O)NCC[C@@H]1CC[C@@H](NS(=O)(=O)c2cccc(Cl)c2)[C@H](CO)O1	4	-7	.	.	.	.	.
O=C(Nc1cc(F)ccc1F)N1CCCCN2[C@H](CO)[C@H](c3ccc(-c4ccccc4)cc3)[C@H]2C1	-71	41	48	.	.	.	.
CO[C@@H]1CN(C)C(=O)c2cc(NS(C)(=O)=O)ccc2OC[C@H](C)N(Cc2ccccc2)C[C@@H]1C	3	-11	.	.	.	.	.
CCNC(=O)C[C@@H]1CC[C@@H]2[C@@H](COc3ccc(NC(=O)C4CCOCC4)cc3C(=O)N2C)O1	6	-37	1	.	.	.	.
O=C(Nc1cc(F)ccc1F)N1CCCCN2[C@H](CO)[C@H](c3ccc(-c4cccnc4)cc3)[C@@H]2C1	8	62	2	.	.	.	.
O=C(Nc1cccc(F)c1)N1CCCCN2[C@H](CO)[C@@H](c3ccc(-c4ccccc4F)cc3)[C@@H]2C1	-24	68	61	.	.	.	.
Cc1cccc(S(=O)(=O)N2CCCCN3[C@H](CO)[C@H](c4ccc(C#CC(C)C)cc4)[C@H]3C2)c1	-73	69	-2	.	.	.	.
CO[C@H]1CN(C)C(=O)c2cc(NS(=O)(=O)c3ccc(C)cc3)ccc2OC[C@@H](C)N(Cc2nccs2)C[C@H]1C	-31	107*	21	104*	25	-3	40*
C/C=C/c1ccc([C@H]2[C@H]3CN(C(=O)Nc4ccccc4F)CCCCN3[C@H]2CO)cc1	-8	47	2	.	.	.	.
COCC#Cc1ccc2c(c1)O[C@H](CN(C)Cc1cccnc1)[C@H](C)CN([C@H](C)CO)S2(=O)=O	9	9	-4	.	.	.	.
COc1ccccc1NC(=O)N1C[C@H](O)COC[C@H]2O[C@H](CC(=O)NCCc3ccncc3)CC[C@@H]21	.	?	-6	36	-3	-1	-1
O=C(c1cccc(F)c1)N1CCCCN2[C@@H](CO)[C@H](c3ccc(-c4ccccc4)cc3)[C@@H]2C1	-11	103*	25	105*	53	24	91*
C[C@H](CO)N1C[C@H](C)[C@@H](CN(C)CC2CC2)Oc2ccc(NS(C)(=O)=O)cc2CC1=O	32	-31	-3	.	.	.	.
SMILES	Pf Dd2 inh	T cruzi growth-1	C diff growth	T cruzi growth-2	T cruzi growth-3	NIH3T3 tox	NIH3T3 tox 2
O=S(=O)(c1ccccc1F)N1CCCCN2[C@@H](CO)[C@@H](c3ccc(-c4ccncc4)cc3)[C@@H]2C1	-12	?	-7	107*	35	30	27*
COC(=O)C[C@@H]1CC[C@H]2[C@H](COc3ccc(NS(=O)(=O)c4ccccc4F)cc3C(=O)N2C)O1	5	24	2	.	.	.	.
CCC(=O)Nc1ccc2c(c1)C(=O)N(C)C[C@@H](OC)[C@H](C)CN(CC1CCOCC1)[C@@H](C)CO2	17	14	3	.	.	.	.
COCCNC(=O)C[C@H]1C[C@H]2c3cc(NC(=O)Nc4ccc(C(F)(F)F)cc4)ccc3O[C@H]2[C@H](CO)O1	-4	57	.	.	.	.	.
C[C@H]1CN([C@@H](C)CO)C(=O)c2cc(NC(=O)Nc3ccccc3)ccc2O[C@H]1CN(C)C(=O)Nc1ccc2c(c1)OCO2	-14	28	.	.	.	.	.
C[C@@H]1CN([C@H](C)CO)C(=O)c2cc(/C=C/c3ccccc3)cnc2O[C@@H]1CN(C)S(=O)(=O)c1ccccc1	-37	89	0	.	.	.	.
Cc1cccc(-c2ccc([C@H]3[C@@H](CO)N4CCCCN(C(=O)NC(C)C)C[C@H]34)cc2)c1	-7	109*	-8	108*	84	-15	105*
O=C(C[C@H]1C=C[C@@H](NC(=O)C2CCOCC2)[C@@H](CO)O1)NCc1ccncc1	25	23	.	.	.	.	.
C[C@@H]1CN([C@H](C)CO)S(=O)(=O)c2ccc(C3=CCCCC3)cc2O[C@H]1CN(C)Cc1ccccc1	-53	119*	.	87	101*	78*	106*
CNC[C@H]1Oc2cc(C#CC3CCCC3)ccc2S(=O)(=O)N([C@H](C)CO)C[C@H]1C	-39	59	-2	.	.	.	.
